Usually Inhibition stands for the percentage by which the read-out fell short of the control.

Common to all, as to assay type: functional
Test [1] relates to Plasmodium falciparum. Put plainly: GSK_TCMDC: Inhibition of Plasmodium falciparum 3D7 in whole red blood cells, using parasite LDH activity as an index of growth. Test compounds present at 2uM.
For test [2], the system named is Plasmodium falciparum. Put plainly: GSK_TCMDC: Inhibition of Plasmodium falciparum Dd2 in whole red blood cells, using parasite LDH activity as an index of growth. Test compounds present at 2uM.
In another test the test system is HepG2. As to the kind of experiment: GSK_TCMDC: Percent inhibition of human HepG2 cell line. Test compounds present at 10uM.

Turning to `CCCCn1c(Sc2ccc(C#N)c([N+](=O)[O-])c2)nnc1-c1cccc(Cl)c1`, the Inhibition in the test on Plasmodium falciparum [1] amounted to 96%; in the test on Plasmodium falciparum [2], 87%; in the test with HepG2 it was 30%.

In the case of `O=S(=O)(c1cccc(Br)c1)N1CCCCC(c2ccc(C(F)(F)F)cc2)=N1`, the figures for the Inhibition in the test on Plasmodium falciparum [1], in the test with Plasmodium falciparum [2] and in the test with HepG2 were 91%, 92% and 30%, respectively.

On to `COc1ccc(-n2nc(C)c3c2NC(=O)CC3c2ccccc2OCc2ccc(F)cc2)cc1` (stereo not given), for which the Inhibition came to 93% in the test with Plasmodium falciparum [1], 65% in the test with Plasmodium falciparum [2] and 53% in the test with HepG2.

`CCC(C)NC(=O)Nc1ccc(-c2cccc(-c3nc4cc(C(F)(F)F)ccc4[nH]3)c2)cc1` (stereo not given): the results for the Inhibition in the test with Plasmodium falciparum [1], in the test on Plasmodium falciparum [2] and in the test on HepG2 were 97%, 0% and 45%, respectively.

As for `O=C(O)C(F)(F)F.c1cncc(CCNCc2cccc(-c3ccc(-c4nc5ccccc5[nH]4)s3)c2)c1`, the results for the Inhibition in the test with Plasmodium falciparum [1], with Plasmodium falciparum [2] and in the test with HepG2 were 100%, 97% and 8%, respectively.

For the molecule `O=C(Nc1nc2cc(S(=O)(=O)NCc3ccc(Cl)c(Cl)c3)ccc2n1CCCN1CCCC1)c1ccc(Cl)cc1.O=C(O)C(F)(F)F`, the values for the Inhibition with Plasmodium falciparum [1], in the test with Plasmodium falciparum [2] and in the test with HepG2 were 89%, 16% and 57%, respectively.

As to `CC(CN1CCN(C)CC1)C(=O)Nc1ccc(-c2cccc(-c3nc4cc(C(F)(F)F)ccc4[nH]3)c2)cc1` (stereo not given), the Inhibition was 99% with Plasmodium falciparum [1], 96% in the test on Plasmodium falciparum [2] and 16% in the test with HepG2.

In the case of `COc1cccc(N(CCCN2C(=O)c3cccc4cccc(c34)C2=O)C(=O)c2ccccc2C)c1`, the Inhibition with Plasmodium falciparum [1] is reported as 86%; in the test on Plasmodium falciparum [2] it was 70%; in the test on HepG2 it was 20%.

As for `COc1cc(-c2ccc3c(-c4ccc(C(=O)N5CCN(C)CC5)cc4)n[nH]c3n2)cc(OC)c1OC`, the figures for the Inhibition with Plasmodium falciparum [1], in the test with Plasmodium falciparum [2] and in the test with HepG2 were 91%, 54% and 27%, respectively.

Take `CN(C)CCCNCc1cn(S(=O)(=O)c2ccccc2Cl)c2ccccc12.Cl`: the Inhibition is 92% in the test on Plasmodium falciparum [1], 71% in the test with Plasmodium falciparum [2] and 20% in the test on HepG2.

Values taken from ChEMBL document CHEMBL1157539, “Thousands of chemical starting points for antimalarial lead identification” (Nature, 2010).
